Among the data in PubChem BioAssay AID504329 (Southern Research Specialized Biocontainment Screening …, 2011) are inhibition values, retold here.

Screen size: about 340,000 compounds; about 1,000 (0.29%) were called active. A selection follows. Measured potencies and affinities stand elsewhere. Unmarked numbers belong to inactive results. Cut-off read from the data, not from the text of the source: inconclusive = inhibition above about 27% without an active follow-up result; inactive = below that.

The nature of the assay: NS1A inhibition, H1N1 influenza, cell based functional assay (AID 504329). To be noted: percent inhibition, at 12.5 µM, hits give high values.
In general, inhibition refers to the drop in the measured response relative to a control, in per cent. Regarding `COc1cc(OC)c([N+](=O)[O-])cc1/C=N/NC(=O)c1ccncc1`, the inhibition was 1.29%. As for `COc1cc(/C=N/NC(=S)Nc2cccc(C(=O)O)c2)ccc1O`, the inhibition is -4%. With `O=C(N/N=C/c1ccccc1)c1cc[n+]([O-])cc1`, the inhibition is -4.01%. In the case of `O=C(N/N=C/c1ccc(Br)cc1)c1cc[n+]([O-])cc1` it was 6.04%; in that of `COc1cc(/C=N/NC(=O)c2ccncc2)c([N+](=O)[O-])cc1OC`, -2.25%; in that of `COc1ccc(/C=N\NC(=O)C2=NNC(=O)C2C)cc1` (stereo unspecified), 3.13%. Turning to `COc1cc(/C=N/NC(=S)Nc2cccc(C(=O)O)c2)cc(OC)c1OC`, the inhibition was -7.56%. In the case of `COc1cc(/C=N/NC(=O)C2=NNC(=O)C2C)ccc1O` (stereo unspecified) it was -32.2%. As to `CC(NC(=O)c1ccc(NC(=O)CC2SC(N3CCCC3)=NC2=O)cc1)c1ccccc1` (stereo unspecified), the inhibition was -7.82%. For `O=S(=O)(c1ccc(S(=O)(=O)N2CCOCC2)cc1)N1CCCC1`, the inhibition is 4.18%. With `CCCCC(=O)N(c1ccc(C(=O)O)cc1)c1nc(-c2ccc(Cl)cc2)c(CC)s1`, the inhibition was -4.2%. For `O=C(NC1CCCCC1)C1CC(=O)N(Cc2ccccc2)C1` (stereo unspecified), the inhibition was -1.57%. Turning to `C[N+](C)(C)C(Cc1ccccc1)C(=O)[O-]` (stereo unspecified), the inhibition is -4.58%. In the case of `O=C(O)c1cccc(NC(=S)N/N=C/c2cccc(O)c2)c1`, the inhibition was 2.28%. The figure for `COc1ccccc1/C=N/NC(=O)C(=O)NCc1cccnc1` is -1.04%. `O=C(O)c1cccc(NC(=S)N/N=C/c2cccnc2)c1`: the inhibition was 4.47%. As for `COc1cccc(/C=N/NC(=O)C(=O)NCc2cccnc2)c1OC`, the inhibition is -5.14%.

On to `COc1cc(OC)c(OC)cc1/C=N/NC(=O)C[n+]1ccccc1`, for which the inhibition is -11.7%. In the case of `CCOc1cc(Br)cc(/C=N/NC(=O)c2cccnc2)c1O` it was 15.9%. Take `COc1cccc(/C=N/NC(=O)C[n+]2ccccc2)c1OC`: the inhibition is 0.86%.

Turning to `CCOc1cc(/C=N/NC(=O)c2cccnc2)ccc1O`, the inhibition was 11.3%.

In the case of `CCOc1ccc(NS(=O)(=O)c2cccc(C(=O)NCC3(N(C)C)CCCCC3)c2)cc1`, the inhibition was 0.36%.

For `Cc1cc2nc(-c3ccc[nH]c3=O)n(Cc3ccc(F)cc3)c2cc1C`, the inhibition is 1.86%.

For the compound `COc1cccc(CNC(=O)COC(=O)C23CC4CC(CC(Cl)(C4)C2)C3)c1`, the inhibition was -9.8%. `O=C(CN(Cc1ccccc1Cl)C(=O)c1ccc(CN2CCOCC2)o1)NCc1ccccc1`: the inhibition was 1.95%. For `O=c1c2ccccc2nc(SCCN2CCCCC2)n1CCc1ccccc1`, the inhibition is 6.75%. In the case of `CC/C(C)=N/N1C(=O)c2ccccc2NC1(C)CC` (stereo unspecified), the inhibition was 5.09%.

`O=C(CCc1c[nH]c2ccccc12)NCC1CCCO1` (stereo unspecified): the inhibition was -2.9%.

Regarding `O=C(Cn1c(-c2ccccc2)noc1=O)Nc1ccc(S(=O)(=O)N2CCOCC2)cc1`, the inhibition is 2.21%. The figure for `COc1cccc(/C=N/NC(=O)CNC(=O)c2ccncc2)c1O` is 10.4%. Regarding `Cc1nonc1C(=O)N/N=C/c1cccc(O)c1`, the inhibition is -4.77%. Regarding `O=C(N/N=C/c1ccccc1Cl)c1ccncc1`, the inhibition is 2.1%. In the case of `O=C(N/N=C/c1ccc(O)cc1)c1ccncc1` it was -6.99%; in that of `O=C(CNC(=O)c1ccncc1)N/N=C/c1ccc(O)cc1O`, 9.53%; in that of `O=C(N/N=C/c1ccccc1C(=O)O)c1ccncc1`, -0.84%.

For the compound `COc1ccccc1C=NNC(=O)c1ccncc1`, the inhibition was -14.4%.

Take `Cc1nonc1C(=O)N/N=C/c1ccc(O)c(O)c1`: the inhibition was -5.97%. The figure for `CC(NC(=O)COC(=O)/C=C/c1ccco1)c1ccccc1` (stereo unspecified) is -3.74%; for `CCOC(=O)c1ccccc1NC(=O)CSc1nc(N)cc(=O)[nH]1` it is -7.55%; for `CN(C)C(=O)c1ccc(NC(=O)COc2cccc(Oc3ccccc3)c2)cc1` it is -4.79%. For the compound `CC(C)CCC(C(=O)O)C(C)CC(=O)NC1CCCCC1` (stereo unspecified), the inhibition was 4.04%. As for `CCC(C)[C@H](NC(=O)N1CC(=O)Nc2ccccc21)C(=O)N1CCC(C(=O)O)CC1` (stereo partly specified), the inhibition was 1.95%. With `Cc1cccc(N(C(=O)CNC(=O)c2ccco2)C(C(=O)NC2CCCC2)c2ccncc2)c1C` (stereo unspecified), the inhibition is 6.68%. The figure for `CCCn1cc(CN2CCC(n3nccc3NC(=O)CCOc3ccccc3)CC2)c(C)n1` is 3.28%. In the case of `CN1CCN(c2ccc(S(=O)(=O)N3CCCCC3)cn2)CC1` it was -0.41%. For `O=C(COC(=O)c1cc([N+](=O)[O-])ccc1N1CCOCC1)Nc1ccc(Cl)cc1`, the inhibition was -5.7%.

`Cc1cccc(C)c1C(=O)N[C@@H](Cc1ccccc1)C(=O)O`: the inhibition was 2.25%. For `O=C(NN=Cc1ccccc1O)C1CC1`, the inhibition was -17.2%. `O=C(N/N=C/c1ccccc1O)NC12CC3CC(CC(C3)C1)C2`: the inhibition is -3.3%. On to `O=c1[nH]c2cc(Cl)c(Cl)cc2o1`, for which the inhibition is -8.2%. As to `O=C(COC(=O)C1(c2ccccc2)CC1)NNC(=O)c1ccccc1F`, the inhibition is -15.8%. The figure for `CC1(C)CC(=O)C(N=Nc2c(Cl)cc(Cl)cc2Cl)=C(O)C1` is 9.91%. `Cc1c(N=Nc2ccc(O)cc2)c(=O)n(-c2ccccc2)n1C`: the inhibition was -3.89%.

As for `CC1(C)CC(=O)C(N=Nc2ccc(-c3ccccc3)cc2)=C(O)C1`, the inhibition is 10.2%. In the case of `Cc1c(N=Nc2c(O)n(C)c(=O)n(C)c2=O)c(=O)n(-c2ccccc2)n1C`, the inhibition was 3.65%.

Regarding `Cc1cc(NC(=O)CC(C)C)c(=O)n(Cc2c(F)cccc2Cl)c1`, the inhibition is -1.36%. In the case of `Cc1ccc(S(=O)(=O)N2CCN(C(=O)CC3CCCC3)CC2)cc1` it was 2.13%. The figure for `Cc1cc(C)c2nc(SCC(=O)NNC(=O)c3ccco3)c(C)cc2c1` is -0.91%; for `Cc1ccc(S(=O)(=O)N2CCCCC2)cc1C(=O)N1CCCCCC1` it is -15.6%. In the case of `CCOC(=O)C1CCN(C2CCN(C(=O)c3oc4c(F)cccc4c3C)CC2)CC1`, the inhibition is -2%. The figure for `Cc1ccc(S(=O)(=O)N(CCC(=O)NCc2ccccc2F)c2ccccc2)cc1` is -14.3%.
